CD40 NFkB inh – CD40 pathway inhibition in BL2 cells. BL2 NF-kB luciferase reporter, CD40L-induced, 4 h. inhibition, % at 10 µM. 83,000 compounds, 0.94% hits;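 active = mean inhibition of at least 50% with a set share of replicates also reaching that level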;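 note: 0% = neutral control wells and 100% = IKK inhibitor VII at 50 µM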
Numbers without * were called inactive; [ ] = dose if it differs, or a comment. The entries come from a sample that favours hits as a whole.

SMILES	CD40 NFkB inh
COc1ccc(NC(=O)N2C[C@@H]3N[C@H](C2)C3c2ccc(-c3ccncc3)cc2)cc1 (some centres undefined)	-4.1[25 µM]
Cc1sc2ncnc(Sc3nnnn3-c3ccccc3)c2c1C	46.5*
Cc1ccc(-c2ccc(C3[C@@H]4CN(Cc5ccccc5)C[C@H]3N4)cc2)cc1 (some centres undefined)	3.3[25 µM]
c1cc(-c2cnn3cc(-c4ccc(OCCN5CCCCC5)cc4)cnc23)ccn1	87.3*[25 µM]
C[C@@H]1CN([C@H](C)CO)C(=O)Cc2cc(NS(=O)(=O)c3ccc(F)cc3)ccc2O[C@@H]1CN(C)Cc1ccncc1	2.8[25 µM]
N#C[C@H]1[C@@H](c2ccccc2)[C@H](CO)N1C(=O)c1cccnc1	2.1
O=S(=O)(CCSc1ccccn1)c1nc2ccccc2s1	58.6*
O=C(C1CCCC1)N1CC(=O)N2[C@H](CO)[C@@H](c3ccc(C#CCc4ccccc4)cc3)[C@@H]2C1	38.8
O=C(C[C@@H]1CC[C@@H]2[C@H](COC[C@H](O)CN2Cc2cc(F)ccc2F)O1)NCc1ccc(Oc2ccccc2)cc1	63.4*[25 µM]
Cc1cc(C(=O)Nc2ccc3c(c2)C(=O)N(C)[C@H]2CC[C@@H](CC(=O)NCc4ccc(-c5ccccc5)cc4)O[C@@H]2CO3)no1	10.5[25 µM]
O=C1N[C@@H](Cc2ccccc2)COCc2cnnn2CC[C@@H]1Cc1ccc(-c2ccccc2)cc1	-3.2[25 µM]
C/C=C/c1ccc([C@@H]2[C@@H](CO)N(C(C)=O)[C@H]2CN(CC)C(=O)CN(C)C)cc1	-10.4[25 µM]
O=C(C[C@H]1CC[C@@H]2[C@H](COC[C@@H](O)CN2C(=O)Nc2cccc(F)c2)O1)NCCCN1CCOCC1	-18.0[25 µM]
CN(C)C(=O)[C@H]1[C@H](CO)[C@H]2Cn3c(ccc(-c4cccc(F)c4)c3=O)[C@@H]1N2CC1CC1	-1.1[25 µM]
COc1ccc(-c2ccc3c(c2)[C@@H]2[C@@H](CCN2C(=O)C2CC2)[C@H](CO)N3C)cc1	40.1
CC(C)NC(=O)N(C)C[C@@H]1Oc2ncccc2C(=O)N(C)C[C@@H]1C	-13.0
COc1ccc(C(=O)N2C[C@H]3[C@@H](c4ccccc42)[C@@H](CO)N3Cc2ccc3c(c2)OCO3)cc1	7.9[25 µM]
COc1ccc(S(=O)(=O)N(Cc2cccnc2)Cc2cc3ccccc3[nH]c2=O)cc1	6.2
C[C@@H]1CN([C@@H](C)CO)C(=O)c2ccccc2-c2ccccc2CO[C@H]1CN(C)Cc1ccccc1C(F)(F)F	65.7*[25 µM]
COc1cc2c(cc1OC)C(=O)C(Br)CC2 (centres undefined)	99.6*
COc1ccc(S(=O)(=O)Nc2ccc3c(c2)C(=O)N([C@H](C)CO)C[C@@H](C)[C@H](CN(C)Cc2ccc(C(F)(F)F)cc2)OCCCC[C@@H](C)O3)cc1	50.2*[25 µM]
COc1cccc(-c2ccc(C3[C@@H]4CN(C(=O)C5CCC5)C[C@H]3N4)cc2)c1 (some centres undefined)	2.6
O=C(C[C@H]1CC[C@H]2[C@@H](COC[C@@H](O)CN2C(=O)c2cccnc2)O1)NC1Cc2ccccc2C1	4.6
CCCC#Cc1ccc([C@@H]2[C@@H](C#N)N(C(=O)C3CCC3)[C@@H]2CO)cc1	-12.4
Cc1c(CCOC(=O)c2ccccc2)sc[n+]1Cc1ccccc1	-2.4
SMILES	CD40 NFkB inh
CCCSc1ncnc2sc(C)c(C)c12	8.3
CCC(=O)N1C[C@@H]2[C@H](c3ccccc31)[C@H](CO)N2Cc1ccccc1Cl	13.9[25 µM]
O=C(COC(=O)c1ccccc1[N+](=O)[O-])c1ccc2c(c1)OCO2	88.0*
O=C(c1ccccc1F)N1C[C@H]2[C@@H](c3ccccc31)[C@@H](CO)N2C(=O)c1ccncc1	3.5
COc1ccc(S(=O)(=O)Nc2ccc3c(c2)C(=O)N([C@@H](C)CO)C[C@@H](C)[C@H](CN(C)C(=O)Nc2ccccc2)OCCCC[C@@H](C)O3)cc1	8.8
CC(=O)N1C[C@@H]2C(c3ccccc3)[C@H](C1)N2S(C)(=O)=O (some centres undefined)	9.2
Cc1cc(C(=O)COC(=O)c2ccc(O)cc2)c(C)n1CC1CCCO1 (centres undefined)	24.3
Cc1ccccc1S(=O)(=O)N1[C@H](C#N)[C@@H](c2ccc(C#CC3CC3)cc2)[C@@H]1CO	-0.5[25 µM]
CC(=O)N1C[C@@H]2C(c3ccccc3)[C@@H](C1)N2CC(F)(F)F (some centres undefined)	0.3
O=C(c1ccc(F)cc1)N1C[C@@H]2[C@H](c3ccccc31)[C@H](CO)N2C(=O)c1ccccc1	-6.5
CC(=NNc1nc2ccccc2o1)c1cc2ccccc2cn1	-10.3
CO[C@@H]1CN(C)C(=O)c2ccc(NC(=O)c3ccccc3F)cc2OC[C@H](C)N(C)C[C@@H]1C	-8.2[25 µM]
CC=Cc1ccc2n(c1=O)C[C@H]1[C@H](CO)[C@@H](C(=O)NCCC)N(Cc3cccnc3)[C@@H]21 (mixture of isomers)	-5.3[25 µM]
COC(=O)Nc1nc2ccc(Br)cc2s1	-9.4
O=c1[nH]c(CSc2ccccn2)nc2ccccc12	-21.3
COc1cc2c(cc1OC)CN(CC(=O)NC(=O)NC(C)(C)C)CC2	-0.1
Cc1cc(C(=O)COC(=O)c2ccc(Br)o2)c(C)n1Cc1ccco1	-17.1
Fc1ccc(-c2ccc(C3[C@@H]4CN(Cc5cccc(F)c5)C[C@H]3N4)cc2)cc1 (some centres undefined)	-3.8[25 µM]
C/C(=N\OCC(=O)Nc1nc2ccccc2s1)c1ccccc1	12.7
CCCCn1c(NC(=O)c2ccc(Br)o2)c(S(=O)(=O)c2ccccc2)c2nc3ccccc3nc21	65.6*
O=C(NCC[C@@H]1CC[C@@H](NS(=O)(=O)c2ccc(F)cc2)[C@@H](CO)O1)Nc1ccc(Cl)cc1	-24.3
C[C@H](CO)N1C[C@H](C)[C@H](CN(C)Cc2ccc(C(=O)Nc3ccccc3N)cc2)Oc2c(NS(=O)(=O)c3ccc(Cl)cc3)cccc2C1=O	-33.3[25 µM]
CCCC#Cc1ccc2c(c1)[C@@H]1[C@@H](CCN1C(=O)C1CC1)[C@@H](CO)N2	-36.3
COc1ccc(/C=N/NC(=O)CC(=O)N/N=C/c2ccc(OC)cc2)cc1	2.9
COc1ccc(-c2ccc3c(c2)[C@H]2[C@H](CCN2C(=O)C2CC2)[C@@H](CO)N3C)cc1	53.1*
SMILES	CD40 NFkB inh
CC(C)NC(=O)Nc1cccc2c1O[C@H](CN(C)C(=O)NC(C)C)[C@@H](C)CN(C)C2=O	9.6
CCCNC(=O)N1[C@H](CN(C)C(C)=O)[C@H](c2ccc(C3=CCCC3)cc2)[C@@H]1CO	6.1
COc1ccc2c3c([nH]c2c1)[C@H](CO)N(Cc1cc(F)ccc1F)CC31CN(C(=O)C2CCC2)C1	6.1[25 µM]
O=C1CSC(c2ccc([N+](=O)[O-])cc2)N1CCN1CCCCC1 (centres undefined)	11.8
Cc1ccc(-c2nn3c(C)nnc3c3ccccc23)cc1S(=O)(=O)NCc1ccccc1	43.5*
O=C(C[C@@H]1CC[C@@H]2[C@H](COC[C@@H](O)CN2CC2CCCCC2)O1)NCC1CC1	-36.2
Cc1cc(O)c(C(C)C)cc1C1(c2cc(C(C)C)c(O)cc2C)OC(=O)c2ccccc21	38.7*
COc1ccc(S(=O)(=O)N(C)C[C@H]2OCc3ccccc3-c3c(n(C)c4ccccc34)C(=O)N([C@H](C)CO)C[C@H]2C)cc1	3.9
O=C1CN(S(=O)(=O)Cc2ccccc2)C[C@H]2[C@@H](c3ccc(C#Cc4ccccc4)cc3)[C@@H](CO)N12	18.5[25 µM]
O=C(c1ccco1)N1CCN(S(=O)(=O)c2ccc3c(c2)CCN3C(=O)C2CCC2)CC1	9.2
O=C(COc1ccccc1)c1ccccc1	-8.7
CCNC[C@@H]1[C@@H](c2ccc(-c3ccc(F)cc3)cc2)[C@@H](CO)N1C(=O)C1CC1	6.2[25 µM]

Source: PubChem BioAssay (Broad Institute)
